This is one part of the list. Values without a mark were called inactive. The source made the active and inactive calls.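 The calls were made as follows: active = average activation exceeds primary screen hit cutoff (cut at about 21% in these data); inactive = the rest.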
The molecules below were run against Vasopressin V1a receptor (Homo sapiens) (UniProt P37288) (assay: V1a receptor agonists, calcium signal, confirmation, Fluo-8 calcium fluorescence, CHO-V1R cells (AID 434964;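 also: peak over basal fluorescence ratio during a 100 s FLIPR read; 0% = DMSO only wells and 100% = 3 nM vasopressin wells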)). Details: agonist, at 3 µM, active compounds read high.
Sequence of Vasopressin V1a receptor (Homo sapiens) (P37288 whole entry, looked up): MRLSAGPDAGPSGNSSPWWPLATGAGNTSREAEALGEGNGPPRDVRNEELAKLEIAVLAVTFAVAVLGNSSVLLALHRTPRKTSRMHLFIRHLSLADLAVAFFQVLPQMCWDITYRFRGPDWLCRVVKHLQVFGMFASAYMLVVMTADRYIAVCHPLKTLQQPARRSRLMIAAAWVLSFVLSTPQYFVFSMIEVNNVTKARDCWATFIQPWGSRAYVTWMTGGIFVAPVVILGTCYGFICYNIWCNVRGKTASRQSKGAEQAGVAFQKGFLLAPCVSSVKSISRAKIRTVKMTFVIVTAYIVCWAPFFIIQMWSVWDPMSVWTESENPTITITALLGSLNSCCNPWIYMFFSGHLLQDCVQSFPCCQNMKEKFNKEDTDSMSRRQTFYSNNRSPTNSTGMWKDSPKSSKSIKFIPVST

Structure (SMILES)	activation
Cc1cc(C)c(/C=C2\C(=O)Nc3ccccc32)[nH]1	40.5% (active)
Fc1cccc(Cl)c1COc1ccc(-c2nnco2)cc1	2.1%
O=c1c2cc(Br)ccc2nc(-c2cccc(Cl)c2)n1O	31.8% (active)
O=C(c1ccccc1)c1ccc(OCC(O)CN2CCCC2)cc1 (stereo not drawn)	-0.08%
CC1(C)S[C@@H]2[C@H](N=CN3CCCCCC3)C(=O)N2[C@H]1C(=O)O	0.2%
CCN(CC)c1ccc2cc(C(N)=O)/c(=N\NC(=O)c3ccncc3)oc2c1	21.7% (active)
O=C(CN1CCN(c2cccc(Cl)c2)CC1)Nc1ccc(S(=O)(=O)N2CCOCC2)cc1	3.06%
CCN(CC)c1ccc(/C=N/NC(=O)c2cnccn2)c(O)c1	10.5%
